Measurements as given in the supplement of paper PMC10127200.

Test system: DU145
Assay: Euclidean distance of Cell Painting phenotypic profile (signed KS, 77 features) to DMSO centroid (dimensionless distance); 5 or 10 uM (library dependent); higher = stronger phenotypic change vs DMSO (phenoactivity)
Settings: 48 h
Outline: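 Harmony extracted 77 features from 20X confocal images (9 fields/well) of stained cells, scoring each as a signed Kolmogorov-Smirnov statistic against same-plate vehicle wells. The cells, five cancer lines and a healthy fibroblast line, had received library compounds for 48 h at 10 or 5 uM depending on library, with 0.1% DMSO final. Phenoactivity is the Euclidean distance from each plate-position-corrected, correlation-weighted, top-dose replicate-averaged profile to the median vehicle profile.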

Point of comparison: `CCCCNC(=O)NS(=O)(=O)c1ccc(C)cc1` [Tolbutamide], Euclidean distance 0.836. Against it:
- COc1c(C)c(C(=O)c2ccc(N)c(C(=O)O)c2)n2ccccc12 — higher, 0.919
- CC[C@@H](Nc1c(Nc2cccc(C(=O)N(C)C)c2O)c(=O)c1=O)c1ccc(C)o1 — higher, 0.995
- CN[C@H]1C(=O)N[C@@H]2Cc3ccc(cc3)Oc3cc4cc(c3O[C@@H]3O[C@H](C(=O)O)[C@@H](O)[C@H](O)[C@H]3NC(=O)CCCCCCCCC(C)C)Oc3ccc(cc3Cl)[C@@H](O)[C@@H]3NC(=O)[C@H](NC(=O)[C@@H]4NC(=O)[C@@H](NC2=O)c2cc(cc(O)c2Cl)Oc2cc1ccc2O)c1ccc(O)c(c1)-c1c(O[C@H]2O[C@H](CO)[C@@H](O)[C@H](O)[C@@H]2O)cc(O)cc1[C@@H](C(=O)NCCCN(C)C)NC3=O [Dalbavancin] — higher, 1.15
